The text below walks through data of PubChem BioAssay (EPA / NIEHS).

Records with an inconclusive call do not appear. Active and inactive are the calls of the source. How the source made its calls, unless noted: active means hit-call score of the fitted dose curve at least 0.9, where 1 is the maximum; inactive means score below 0.9.

Assay [1] is described as follows: CCTE_Shafer_MEA_dev_firing_rate_mean: CCTE's Neural Network Formation Assay for Mean Firing Rate, Shafer Lab (AID 2284031). A digest of the protocol:
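Spike frequency (spikes/recording length, averaged over active electrodes) was recorded on days 5, 7, 9 and 12 and collapsed to AUC; rat cortical cultures received compound continuously over 12 days of network development.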

Assay [2] in a line: CCTE_Shafer_MEA_dev_per_burst_spike_percent: CCTE's Neural Network Formation Assay for Percent of Spikes in a Burst, Shafer Lab (AID 2284032). The gist of the method:
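Value is trapezoidal AUC over recordings on days 5, 7, 9 and 12 of the well-mean fraction of spikes falling in single-electrode bursts; rat cortical cultures exposed continuously from plating, treatment renewed DIV 5 and 9, fitted downward against DMSO.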

The nature of assay [3]: CCTE_Shafer_MEA_dev_active_electrodes_number: CCTE's Neural Network Formation Assay for Number of Active Electrodes, Shafer Lab (AID 2284040; active means hit-call score of the fitted dose curve at least 0.9, where 1 is the maximum;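 further: potency for loss of active electrodes versus DMSO so lower counts are hits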). A digest of the protocol:
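Counts electrodes per well firing at least 5 spikes/min, recorded on days 5, 7, 9 and 12 in rat cortical cultures dosed continuously from plating (treatment refreshed DIV 5, 9). Value is the area under the curve over recordings, fitted downward relative to DMSO.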

Assay [4] can be described thus: CCTE_Shafer_MEA_dev_burst_rate: CCTE's Neural Network Formation Assay for Burst Rate, Shafer Lab (AID 2284042). The gist of the method: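 Cells plated, treated day 0; recorded DIV 5, 7, 9, 12; fed and re-treated DIV 5, 9. Endpoint: bursts per recording time, active-electrode well mean, trapezoidal AUC, fitted in decreasing direction against DMSO baseline.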
The nature of assay [5]: CCTE_Shafer_MEA_dev_bursting_electrodes_number: CCTE's Neural Network Formation Assay for Number of Bursting Electrodes, Shafer Lab (AID 2284043; active means hit-call score of the fitted dose curve at least 0.9, where 1 is the maximum). A digest of the protocol:
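Number of electrodes reaching ≥1 burst every 2 min was recorded at DIV 5, 7, 9 and 12 and collapsed as trapezoidal area under the curve. Cultures were rat cortical neurons on MEA plates, dosed continuously from plating with medium and treatment refreshed on DIV 5 and 9.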

The nature of assay [6]: CCTE_Shafer_MEA_dev_burst_duration_mean: CCTE's Neural Network Formation Assay for Mean Burst Duration, Shafer Lab (AID 2284045). The gist of the method: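 Mean single-electrode burst duration (first to last spike), averaged over bursting electrodes per well, then integrated as area-under-curve across recordings at days 5, 7, 9 and 12. Rat cortical cultures on MEAs, compound present from plating, refreshed at feeds.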

A short description of assay [7]: CCTE_Shafer_MEA_dev_interburst_interval_mean: CCTE's Neural Network Formation Assay for Mean Interburst Interval, Shafer Lab (AID 2284046).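 Further: curve fitted for decrease in interburst interval relative to DMSO.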 A digest of the protocol: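 Developing rat cortical networks on 48-well MEAs receive compound from the day of plating. Burst intervals from each active electrode are averaged per well, and AUC over the recording days is fitted in the negative direction against DMSO.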

The nature of assay [8]: CCTE_Shafer_MEA_dev_inter_network_spike_interval_mean: CCTE's Neural Network Formation Assay for Mean Inter-network Spike Interval, Shafer Lab (AID 2284047). A digest of the protocol: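 Rat cortical cultures, 1.5 x 10^5 cells/well on 48-well MEA plates; continuous exposure days 0–12, medium and compound refreshed DIV 5, 9. Mean time between consecutive network-spike peaks; AUC across DIV 5/7/9/12; DMSO baseline, negative fitting direction.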

A short description of assay [9]: CCTE_Shafer_MEA_dev_network_spike_number: CCTE's Neural Network Formation Assay for Number of Network Spikes, Shafer Lab (AID 2284048).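 Further: synchronized bursts across electrodes counted on days 5 7 9 12 and integrated as AUC.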 The gist of the method: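 Number of network spikes (coordinated firing across electrodes) recorded on days 5, 7, 9 and 12 and summarised as area under the curve. Rat cortical cultures on MEA, continuous compound exposure with full medium/treatment exchange at DIV 5 and 9.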

The nature of assay [10]: CCTE_Shafer_MEA_dev_network_spike_peak: CCTE's Neural Network Formation Assay for Mean Number of Electrodes in Network Spike, Shafer Lab (AID 2284049). A digest of the protocol: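 Rat cortical primary culture, 1.5 x 10^5 cells/well, 48-well MEA (16 electrodes/well). Dosing day 0 through DIV 12, full media/compound exchange DIV 5, 9. AxIS adaptive spike detection; AUC over days 5/7/9/12; loss-of-signal vs DMSO.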

Assay [11] is described as follows: CCTE_Shafer_MEA_dev_spike_duration_mean: CCTE's Neural Network Formation Assay for Mean Spike Duration, Shafer Lab (AID 2284051). A digest of the protocol: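 Readout is the average length of network spikes, clustered firing across electrodes, summed over DIV 5, 7, 9 and 12 as area under the curve. Neurons from rat cortex developed networks on MEA plates under continuous 12-day exposure.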

Assay [12] is described as follows: CCTE_Shafer_MEA_dev_network_spike_duration_std: CCTE's Neural Network Formation Assay for Standard Deviation of Network Spike Duration, Shafer Lab (AID 2284052).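 Further: hits are decreases in network spike duration SD versus DMSO vehicle.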 A digest of the protocol:
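Read-out is the trapezoidal area-under-the-curve across recordings made on days 5, 7, 9 and 12, fitted in the negative direction against DMSO baseline. Neurons were primary rat cortical cells treated from day 0, with treatment renewed at each feed.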

Assay [13] in a line: CCTE_Shafer_MEA_dev_per_network_spike_spike_number_mean: CCTE's Neural Network Formation Assay for Mean Number of Spikes in a Network Spike, Shafer Lab (AID 2284053). The gist of the method: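 Continuous twelve-day exposure of developing rat cortical networks grown over 16 microelectrodes per well; spontaneous firing is captured at four time points, and the per-network-spike spike number is integrated over development by trapezoidal AUC.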

A short description of assay [14]: CCTE_Shafer_MEA_dev_per_network_spike_spike_percent: CCTE's Neural Network Formation Assay for Percent of Spikes in a Network Spike, Shafer Lab (AID 2284054). A digest of the protocol: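 Metric: fraction of spikes falling in a 0.05 s window at network-spike peaks. Recordings were made on days 5, 7, 9 and 12 and collapsed by trapezoidal AUC. Cultures were rat cortical neurons on MEA plates, dosed continuously from plating, re-dosed at media changes.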

The nature of assay [15]: CCTE_Shafer_MEA_dev_LDH: CCTE's Lactate Dehydrogenase Assay for Cytotoxicity in the Neural Network Formation Assay, Shafer Lab (AID 2284068; active means hit-call score of the fitted dose curve at least 0.9, where 1 is the maximum;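 further: exposure for twelve days from plating with re-dosing on DIV 5 and 9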). The gist of the method: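 Cytotoxicity companion to network-formation recordings: rat cortical neurons received compound over 12 days of development, re-dosed at DIV 5 and 9 feeds. Viability was inferred from LDH enzyme activity relative to DMSO.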

The nature of assay [16]: CCTE_Shafer_MEA_dev_AB: CCTE's Alamar Blue Assay for Cytotoxicity in the Neural Network Formation Assay, Shafer Lab (AID 2284083; active means hit-call score of the fitted dose curve at least 0.9, where 1 is the maximum;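 further: resazurin reduction fluorescence as viability of cultured neurons; twelve days of exposure from plating with re-dosing on DIV 5 and 9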). The gist of the method:
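Fluorescent resazurin reduction serves as the viability read-out, with DMSO as negative control and baseline. Cells were primary rat cortical neurons grown on MEA plates and dosed from day 0 to day 12, treatment renewed on DIV 5 and 9.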

A short description of assay [17]: CCTE_Shafer_MEA_dev_mutual_information_norm: CCTE's Neural Network Formation Assay for Mutual Information Normalization, Shafer Lab (AID 2284091). A digest of the protocol: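 Shared information across electrodes, tracked on days 5, 7, 9 and 12 of network development and collapsed as trapezoidal area under the curve. Rat cortical cultures were treated continuously from plating, with treatment renewed at feeds on DIV 5 and 9; DMSO baseline, negative-direction fit.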

A short description of assay [18]: CCTE_Shafer_MEA_dev_correlation_coefficient_mean: CCTE's Neural Network Formation Assay for Mean Correlation Coefficient, Shafer Lab (AID 2284093). The gist of the method: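 Read-out: well-mean correlation coefficient of spike trains between electrode pairs, collapsed over four recording days as trapezoidal area-under-the-curve. Developing rat cortical neuron networks grown on MEAs received test chemical continuously from plating.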

A short description of assay [19]: IUF_NPC1a_proliferation_area_72hr: Leibniz Research Institute for Environmental Medicine (IUF) 72-hour Neural Progenitor Cell Proliferation Area Assay (NPC1a) (AID 2284208). The gist of the method: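 Read-out: increase in sphere area over 72 h by automated phase-contrast imaging, fitted in positive direction versus DMSO baseline. One hNPC sphere (0.25-0.35 mm) per well in EGF/FGF medium; growth-factor withdrawal served as positive control.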

A short description of assay [20]: IUF_NPC1_viability_72hr: Viability Assessment at 72 hours in the Leibniz Research Institute for Environmental Medicine (IUF) Neural Progenitor Cell Proliferation Assay (NPC1) (AID 2284209). The gist of the method: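 Viability was measured by resazurin-to-resorufin fluorescence (alamar blue) after 72 h of continuous exposure without compound renewal. Each well held one hNPC sphere (gestational week 16-19 fetal cortex, 0.25-0.35 mm) cultured in EGF/FGF proliferation medium at 37C and pH 7.2-7.6.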

The nature of assay [21]: CCTE_Mundy_HCI_Cortical_Synap_Neur_Matur_NeuriteSpotCountPerNeuriteLength: CCTE's Synaptogenesis and Neurite Maturation Assay in rat cortical cells for Neurite Spot Count per Neurite Length, Mundy Lab (AID 2284210). The gist of the method:
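Synaptophysin spots per unit neurite length, measured by automated imaging of MAP2/synaptophysin/Hoechst-stained neurons. Cultures from rat cortex received chemical at DIV 7 with media change through DIV 12; glial growth arrested by AraC at DIV 5; DMSO baseline.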

The nature of assay [22]: CCTE_Mundy_HCI_Cortical_Synap_Neur_Matur_BPCount: CCTE's Synaptogenesis and Neurite Maturation Assay in rat cortical cells for Branch Point Count, Mundy Lab (AID 2284211). The gist of the method:
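HCI read-out of branch points from MAP2/synaptophysin/Hoechst immunofluorescence; rat cortical cultures, AraC DIV 5, dosing DIV 7, fixed DIV 12; fit in positive direction vs DMSO baseline.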

Assay [23] is described as follows: CCTE_Mundy_HCI_Cortical_NOG_NeuriteCount: CCTE's Neurite Outgrowth Assay in rat cortical cells for Neurite Count, Mundy Lab (AID 2284212).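 Further: cells fixed about two days after chemical exposure began.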 The gist of the method:
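Rat cortical primary cells; compound added 2 h post-plating, 1/10 dilution of working solution. Anti-betaIII-tubulin/AF488 ICC; ArrayScan neurite count vs DMSO.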

Assay [24] is described as follows: CCTE_Mundy_HCI_Cortical_NOG_NeuriteLength: CCTE's Neurite Outgrowth Assay in rat cortical cells for Neurite Length, Mundy Lab (AID 2284213). The gist of the method: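 First, rat primary cortical cells were plated and, 2 h later, given test chemical as a 1/10 dilution. Finally, βIII-tubulin immunostaining enabled automated imaging of neurite length.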

For the molecule `CCOP(=O)(Oc1cnc(C(C)(C)C)nc1)OC(C)C` (centres undefined), the result in assay [1], in assay [2], in assay [4], in assay [5], in assay [6] and in assay [7] was inactive. For the same molecule, the outcome in assay [8], in assay [9], in [10], in assay [11], in [12] and in [13] was inactive. For the same molecule, the molecule was classed as inactive in [14], in assay [17], in assay [18], in assay [19], in [20] and in [21]. In addition, the molecule was classed as inactive in assay [22], in assay [23] and in assay [24]. The AC50 (commonly the concentration at which the activity in the assay is half-maximal) is 29.2 µM (active) in [3], 11.4 µM (active) in assay [15] and 11.7 µM (active) in [16].
